Screening data (PubChem)
Compounds with a hit are over-represented: about 9.3% of the library has one in this group of screens.
Rab9 prom act – Rab9 promoter activation. Potency, µM (highest dose often 9.22 µM), for the others: at the highest dose activation, negative = inhibition, hits mostly activators. 2.8% of 320,000 active. AID 485297. Huh7 Rab9 promoter-luciferase reporter, luminescence, 24 h; note: % of control where 0% means no effect; nearly all actives have a fitted effect of over 60% in size
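Huh7 cells stably carrying a Rab9 promoter-luciferase reporter, 1500 cells per well in OP-MEM I with 10% FBS, treated with compound 24 hours at 37C. Luciferase activity read by luminescence after 10 minutes with Amplite reagent.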
ELG1 genotoxic – induces genotoxicity in HEK293T cells with luciferase-tagged ELG1. 1.3% of 330,000 active. HEK293T ELG1-luciferase reporter, luminescence, 16 h. Potency, µM (titrated, usually from 46 µM), for the others: at the highest dose activity change, positive = activation, actives largely listed as activators; note: % of control where 0% means no effect; nearly all actives have a fitted effect of over 60% in size
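Quantitative HTS format in 1536-well plates. HEK293T ELG1-luciferase reporter cells receive test compound and are incubated 16 hr at 37 °C, 5% CO2; ONE-Glo added, 30 min room temperature, then luminescence read.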
ELG1 repair inh – ELG1-dependent DNA repair inhibition | HEK293T ELG1-luciferase reporter, luminescence, 16 h; DNA damage induced by 5-fluorouridine | Potency, µM (top dose mostly 46.1 µM), without a hit: at the highest dose activity change, negative = inhibition, actives largely listed as inhibitors | 2.3% of 330,000 active | AID 504467; note: % is set by controls: 0 for no effect and ±100 for the full control effect; nearly all actives have a fitted effect of over 55% in size
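Reporter activity after DNA damage by 5-fluorouridine is monitored. Compound-treated cells incubate 16 hr at 37 °C, then ONE-Glo is added for 30 min before luminescence reading.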
FLuc modulator – inhibits or activates purified firefly luciferase, miR-21 counter-screen; Potency, µM (top dose mostly 57.5 µM), for the others: at the highest dose activity change, negative = inhibition, actives largely listed as inhibitors; 6.9% of 360,000 active; purified FLuc, Km substrates, luminescence inhibition; AID 588342;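 note: plate controls were vehicle for no effect and reference inhibitor for full effect; nearly all actives have a fitted effect of over 55% in size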
Target sequence (P08659 whole entry, looked up): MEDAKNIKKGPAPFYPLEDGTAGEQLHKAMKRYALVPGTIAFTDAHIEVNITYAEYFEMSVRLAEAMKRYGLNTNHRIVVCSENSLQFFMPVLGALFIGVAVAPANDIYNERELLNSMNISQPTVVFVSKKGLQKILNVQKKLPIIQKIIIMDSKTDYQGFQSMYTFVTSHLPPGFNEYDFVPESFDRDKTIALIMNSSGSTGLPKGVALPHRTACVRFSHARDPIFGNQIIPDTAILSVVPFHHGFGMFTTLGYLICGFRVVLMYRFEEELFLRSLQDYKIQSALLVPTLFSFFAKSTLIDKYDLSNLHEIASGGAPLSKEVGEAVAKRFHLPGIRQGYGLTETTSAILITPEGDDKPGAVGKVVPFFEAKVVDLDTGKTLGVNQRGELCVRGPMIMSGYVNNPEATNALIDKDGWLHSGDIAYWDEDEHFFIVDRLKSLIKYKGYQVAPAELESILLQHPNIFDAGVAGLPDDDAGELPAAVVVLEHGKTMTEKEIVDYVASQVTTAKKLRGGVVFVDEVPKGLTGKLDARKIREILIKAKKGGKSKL
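Purified P. pyralis luciferase (10nM final) with 10uM D-luciferin and 10uM ATP (Km levels) in 50mM Tris acetate pH 7.5, 10mM Mg acetate, 0.01% Tween-20, 0.05% BSA; qHTS 6-point titration, ~60 µM downward; luminescence read.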
NPC1 prom act – activators of NPC1 promoter. Huh7 NPC1 promoter luciferase reporter, 24 h. Potency, µM (series often up to 9.22 µM), inactives show at the highest dose activation, most hits filed as activators. 2.4% of 320,000 active. AID 485313; note: % of control where 0% means no effect; nearly all actives have a fitted effect of over 60% in size
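Luciferase expression driven by the NPC1 promoter was measured in stably transfected Huh7 cells after a 24 h compound incubation, using a luciferase reagent and a luminescence read.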
SMN2 splice enh – SMN2 splice variant enhancement. HEK293 SMN2-luciferase splicing reporter, luminescence, 30-36 h. Potency, µM (titrated, usually from 46.1 µM), for the others: top-dose activity change, positive = activation, usual class: activators. 2.8% of 210,000 active. AID 1458; note: % of control where 0% means no effect; nearly all actives have a fitted effect of over 55% in size
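HEK293 cells carry an SMN2 minigene-luciferase reporter in which exon 7 inclusion puts luciferase in frame. Cells were seeded at 2000 cells/well, attached for 10-12 hours, then exposed to compounds for 30-36 hours at 37C before ONE-Glo luminescence.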
The depositor's hits bear a star; ? = inconclusive; nt = no result given; [ ] = dose if it differs, or a comment. Calls come from the whole dose curve; as a rule, active = well fitted curve in the direction sought with a large enough effect; inconclusive = small, poorly fitted or top-dose-only effect, or another doubt; inactive = no such curve, though single readings can be large; an effect the other way counts as inactive or inconclusive. Potency is the fitted concentration of half-maximal effect.

SMILES	Rab9 prom act	ELG1 genotoxic	ELG1 repair inh	FLuc modulator	NPC1 prom act	SMN2 splice enh
O=S(=O)(Cc1cc(-c2ccc(Cl)cc2)no1)c1ccccc1	3.5µM*	9.2µM*	?	?	?	13µM*
Cc1oc(S(=O)(=O)N2CCCC2)cc1C(=O)Nc1ccc(F)cc1	-1%	-8%	?	-1%	0%	nt
COc1cc(NC(=O)c2ccc(-c3nc(CSc4ccccc4)c(C)o3)cc2)cc(OC)c1	nt	nt	nt	-12%	nt	nt
Cc1nc2sc(-c3ccccc3)nn2c(=O)c1Br	2.2µM*	?	?	8.5µM*	3.2µM*	5.6µM*
N/C(=N\S(=O)(=O)c1cccs1)c1ccccc1	9%	-2%	-1%	7%	-3%	15%
CC(C)Cc1cc(C(=O)NCc2ccco2)no1	4µM*	?	?	17µM*	?	nt
Cc1nc(NC(=O)c2ccc(Br)o2)sc1C	?	17%	?	7.6µM*	?	?
O=C(/C(=C\c1ccccc1)c1nc2ccccc2[nH]1)c1ccc(Cl)cc1	?	?	?	-3%	2.8µM*	-84%
CCCCCCCCCCCCC/C=C/[C@@H](O)[C@H](CO)NCCCCCCCC	nt	nt	nt	nt	nt	-2%
O=c1ccc2[n+]([O-])c3ccc(O)cc3oc-2c1	0%	-10%	?	15µM*	2%	nt
CC1CCCC(CC(=O)O)(CC(=O)O)C1 (centres undefined)	-1%	-3%	8%	-2%	-9%	nt
Cc1ccccc1-c1noc(C2CCCCC2)n1	9%	13%	?	17µM*	-1%	-6%
Cc1cccc(C(=O)Nc2cccc3c2CCCC3)c1	0%	-2%	-2%	-2%	-4%	nt
Cc1cc(Oc2ccc(=O)n(C)n2)nc(=S)[nH]1	-4%	-1%	4%	-12%	-6%	-5%
N#C/C(=C\Nc1ccc2c(c1)OCCO2)c1nc(-c2ccccc2)cs1	-12%	?	3%	3%	0%	-15%
O=S(=O)(c1cccc(-c2csc(-c3ccccc3)n2)c1)N1CCOCC1	7%	0%	-4%	-18%	7%	-16%
COc1ccc(NC(=O)c2cn(-c3ccccc3)nc2-c2cc3ccccc3o2)cc1	15%	-7%	?	8.5µM*	10%	-5%
O=C(/C=C/c1cccc(Cl)c1)c1nc2ccccc2[nH]1	1%	24%	?	2.7µM*	-2%	-100%
CCS(=O)(=O)N1Cc2ccccc2CC1C(=O)Nc1ccc(F)c(F)c1 (centres undefined)	21%	15%	?	?	24%	nt
CC[n+]1ccc(C(=O)NCc2ccccc2)cc1	9%	0%	-6%	0%	-4%	-2%
COc1cc(/C=N/NC(=O)CSc2cc(C)c(Br)cc2C)ccc1O	-2%	-13%	16µM*	-10%	2%	-3%
C/C(=N\Nc1cc(N2CCOCC2)ncn1)c1ccc(O)cc1	3%	9%	21%	19µM*	0%	nt
CCOC(=O)C1=C(C)OC(N)=C(C#N)C1c1ccc(C)s1 (centres undefined)	-3%	2%	0%	-12%	3%	-18%
CCOC(=O)C1=NN(c2ccccc2)C(=O)/C1=C\c1ccc(N(C)C)cc1	-5%	14%	?	-5%	-1%	-1%
Cc1nnc(SCC2=C(C(=O)O)N3C(=O)[C@@H](NC(=O)Cn4cnnn4)[C@@H]3SC2)s1	nt	nt	nt	nt	nt	2%[20.6 µM]
SMILES	Rab9 prom act	ELG1 genotoxic	ELG1 repair inh	FLuc modulator	NPC1 prom act	SMN2 splice enh
CCOc1ccc(S(=O)(=O)N2CCC(C(=O)N3CCN(Cc4ccccc4)CC3)CC2)cc1	8%	-14%	0%	4%	4%	nt
CC(C)Oc1ccccc1/C=N/NC(=O)c1ccccc1Cl	0%	0%	5%	?	26%	nt
COC(=O)c1ccc(NC(=O)Nc2ccc(F)c(Cl)c2)cc1	29%	8%	?	27µM*	14%	-16%
COc1ccc(NC(=O)c2ccc(=O)oc2)cc1	7%	0%	-8%	?	17%	-2%
Cc1cc(C(=O)CSc2nnc(-c3ccccc3)n2-c2ccccc2)c(C)n1-c1ncn[nH]1	-10%	4%	?	-1%	4%	4%
CN(CC(=O)Nc1c(Cl)cccc1Cl)C(=O)c1sccc1-c1ccccc1	-5%	-5%	?	6%	-2%	nt
O=C(Nc1cccnc1)c1cccc(-c2cc3ccccc3oc2=O)c1	-4%[1.84 µM]	12%	?	?	18%	20%
CC(=O)c1sc(NC(=O)c2ccccc2F)nc1-c1ccccc1	1.8µM*	-17%	?	12µM*	2.2µM*	11µM*
Cn1c(=O)c2c(ncn2CC(=O)OCC(=O)Nc2cc(Cl)ccc2Cl)n(C)c1=O	-4%	1%	7%	6%	-4%	11%
O=C(/C=N/NC(=O)c1ccc(Cl)cc1Cl)c1ccccc1	?	12%	7%	2.7µM*	21%	nt
c1ccc2c(c1)Cc1cc3ccccc3nc1-2	0.4µM*	3.7µM*	?	0.95µM*	1.3µM*	4µM*
O=C(Nc1ccc(Cc2ccncc2)cc1)C1CC1	1%	4%	-12%	-9%	-4%	-9%
O=C(NC(=S)Nc1ccc(S(=O)(=O)N2CCCC2)cc1)c1cccs1	-4%	5%	?	-11%	6%	20%
Fc1ccc(-c2ccc(CNCc3ccccn3)o2)cc1	5%	?	?	24µM*	27%	nt
CC1CCCN(C(=O)c2ccc3c(=O)n(C4CCCC4)c(=S)[nH]c3c2)C1 (centres undefined)	-29%	-7%	?	-12%	-19%	-70%
O=C(N/N=C\c1ccc(F)cc1)c1ccc(Cn2cc(Br)c([N+](=O)[O-])n2)o1	-3%	3%	?	21µM*	4%	-14%
CCn1cnc2cc(NCc3ccc(Br)cc3)ccc21	0.71µM*	?	?	13µM*	3.5µM*	nt
Cn1c2c(c(=O)n(C)c1=O)C(C(F)(F)F)(C(F)(F)F)N=C(c1ccc(Cl)cc1)N2	-40%	-12%	0.65µM*	0%	-38%	-37%
COc1cc(C)cc2oc(=O)c(CC(=O)NCCc3ccc(Cl)cc3)c(C)c12	nt	nt	nt	6%	nt	23%
